An excerpt weighted towards active compounds, which were near 0.69% of everything screened.
Integrin act MD – integrin-mediated muscular dystrophy alleviation activation; alpha7betagal myoblasts, beta-gal FDG fluorescence, 48 h; Potency, µM (top dose mostly 38.3 µM), for inactives: at the highest dose activation, usual class: activators; 350,000 compounds, 0.064% hits;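 further: potency means the concentration at half of the fitted maximal effect; 100% = response of the positive control SU9516; nearly all actives have a fitted effect of over 60% in size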
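Alpha7betagal+/- myoblasts (passage 13) were plated 16-24 hr, then exposed to compounds (1:260 dilution of DMSO stock) for 48 hours at 37C. After MPER lysis, β-galactosidase reporter activity was read as FDG fluorescence (ex 480/em 540) after 30 minutes.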
PKM2 act – PKM2 (human) enzyme activation. P14618. purified PKM2, Kinase-Glo ATP luminescence, activation; response scale: 0% is enzyme alone, no compound. Potency, µM (top dose mostly 57.5 µM), without a hit: at the highest dose activation, hits mostly activators. 260,000 compounds, 0.34% hits. AID 1631; further: potency means the concentration at half of the fitted maximal effect; on the % scale 0 is the no-effect control and ±100 the full control effect; nearly all actives have a fitted effect of over 55% in size
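Purified hPK-M2 (>95%) run at intermediate activity with 0.1 mM ADP and 0.5 mM PEP in 50 mM imidazole pH 7.2, KCl, MgCl2; 1 h room temperature. ATP formed read by Kinase-Glo luminescence; normalized to uninhibited and no-enzyme controls.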
TCR activator – activates T cell receptor signaling | 330,000 tested, under 10 active | primary human leukocytes, anti-CD3, IL-2 HTRF, 48 h | Potency, µM (series often up to 9.22 µM), without a hit: at the top dose activation of IL-2 secretion, usual class: activators; further: % of control where 0% means no effect
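Primary human leukocytes were stimulated with a-CD3 beads plus compounds for 48 hr without co-stimulation; secreted IL-2 was quantified by HTRF using a-IL-2-K (europium cryptate) and a-IL-2-d2, excited at 320nm with acceptor emission read at 665nm.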
IL-2 act – activators of IL-2. IL-2 activation reporter assay, cell-based qHTS; stimulated with anti-CD3/CD4/CD28 beads; in transgenic mouse T cells. activation, % (series mostly up to about 46 µM). 360,000 compounds, 0.065% hits; in the data active means activation above about 50%; inconclusive means mostly about 30% to 49%; further: 0% is about no effect
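Unstimulated transgenic mouse T cells preincubated 60 min with compound, then stimulated with anti-CD3/anti-CD4-coated beads plus anti-CD28 for 18 h at 37 degrees C. IL-2 response read as EGFP and DsRed fluorescence by plate cytometry.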
A-T KAP1 phos – potential ataxia-telangiectasia treatment. Potency, µM (titrated, usually from 57.5 µM), for the others: top-dose activation, most hits filed as activators. F2112 A-T fibroblasts, KAP-1 phosphorylation AlphaLISA; neocarzinostatin DNA damage 30 min before lysis. 320,000 compounds, 0.19% hits. AID 485349; further: potency means the concentration at half of the fitted maximal effect; % of control where 0% means no effect; nearly all actives have a fitted effect of over 45% in size
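ATM-like activity read as KAP-1 phosphorylation via AlphaLISA donor/acceptor antibody pairs after lysis and 6 hr at 25C. Cells were ATM-null patient fibroblasts (F2112, hTERT), dosed 60 min, then exposed to the DSB inducer NCS for 30 min.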
Tb PFK inh-1 – inhibitors of T. brucei phosphofructokinase; AID 485367; Potency, µM (highest dose often 57.5 µM), for inactives: at the top dose activity, negative = inhibition, most hits filed as inhibitors; 330,000 compounds, 0.17% hits; T. brucei PFK, ADP-Glo luminescence;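 further: potency means the concentration at half of the fitted maximal effect; 0% = uninhibited 1x PFK enzyme wells and -100% = no-enzyme wells; nearly all actives have a fitted effect of over 60% in size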
Target sequence (O15648 whole entry, looked up): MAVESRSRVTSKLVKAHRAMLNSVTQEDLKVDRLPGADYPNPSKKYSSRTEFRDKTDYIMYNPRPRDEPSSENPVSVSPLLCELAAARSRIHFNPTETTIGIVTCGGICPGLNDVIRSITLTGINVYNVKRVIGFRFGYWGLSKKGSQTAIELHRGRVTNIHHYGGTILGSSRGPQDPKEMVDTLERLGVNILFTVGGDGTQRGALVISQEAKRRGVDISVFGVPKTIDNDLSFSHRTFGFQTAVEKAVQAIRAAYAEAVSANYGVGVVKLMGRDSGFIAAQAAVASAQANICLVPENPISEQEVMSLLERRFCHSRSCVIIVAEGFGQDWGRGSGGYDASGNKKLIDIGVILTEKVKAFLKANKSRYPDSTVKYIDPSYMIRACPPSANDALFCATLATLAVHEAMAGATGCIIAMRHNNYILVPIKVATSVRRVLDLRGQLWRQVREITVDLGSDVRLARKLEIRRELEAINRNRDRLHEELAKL
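In TEA buffer at pH 8.0 with 5 mM MgCl2, enzyme (1.25 nM) converted F6P (0.5 mM) and ATP (0.1 mM) for 45 min at room temperature. ADP product was read by luciferase luminescence.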
TbPFK ATP – inhibits T. brucei PFK measured by ATP depletion. 1,100 compounds, 47% hits. shares compounds with Tb PFK inh-1. Potency, µM (titrated, usually from 57.5 µM), without a hit: at the highest dose inhibition. AID 504636. Tb PFK enzyme, ATP depletion, Kinase-Glo Plus luminescence; calls by dose curve; further: potency means the concentration at half of the fitted maximal effect; nearly all actives have a fitted effect of over 60% in size
Tb PFK inh-2 – validation of T. brucei phosphofructokinase inhibitors. shares compounds with Tb PFK inh-1. purified T. brucei PFK, ADP-Glo luminescence, 45 min. Potency, µM (top dose mostly 57.5 µM), without a hit: at the top dose activity change, negative = inhibition, usual class: inhibitors. 1,100 compounds, 41% hits. AID 504637;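 further: potency means the concentration at half of the fitted maximal effect; plate controls were full PFK enzyme control for no effect and no enzyme control for full effect; nearly all actives have a fitted effect of over 60% in size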
* = called active by the depositor; ? = inconclusive; . = no result shown; [ ] = dose if it differs, or a comment. Unless noted, the call rests on the fitted dose curve; in most records, active means well fitted curve in the direction sought with a large enough effect; inconclusive means small, poorly fitted or top-dose-only effect, or another doubt; inactive means no such curve, though single readings can be large; an effect the other way counts as inactive or inconclusive.

SMILES | Integrin act MD | PKM2 act | TCR activator | IL-2 act | A-T KAP1 phos | Tb PFK inh-1 | TbPFK ATP | Tb PFK inh-2
Cc1nn(Cc2ccc(Cl)cc2Cl)c(Cl)c1C(=O)NC1CCCc2ccccc21 (stereo unspecified) | -11.4% | 13.7% | 4.6%[46.1 µM] | -0.6 | 11.4% | 1.2% | . | .
Cc1ccc(/C=C2/Sc3ccc(C(=O)N4CCC5(CC4)OCCO5)cc3NC2=O)cc1 | 7.7% | . | 1.8% | -1.1 | 6.7% | -4.1% | . | .
CCC(=O)Nc1ccc(Cl)c(Cl)c1 | . | . | 0.1% | 0.2 | . | . | . | .
O=C(CCNc1ccc(F)c(Cl)c1)c1ccco1 | -48.4% | 2.3% | -0.4% | -4.2 | -6.1% | ? | 13.5µM* | 21.3µM*
CC(C)OCCCNC(=S)Nc1ccc(S(N)(=O)=O)cc1 | -5.2% | -27.3% | -8.8%[46.1 µM] | -0.4 | . | 26.9µM* | 6.75µM* | 13.5µM*
c1ccc(CN2COC3CCCCCC32)cc1 (stereo unspecified) | . | . | . | -0.5 | . | . | . | .
O=C(CCS(=O)(=O)c1ccc(Br)cc1)NCc1ccco1 | -24.6% | . | 3.0% | 0.1 | 1.4% | 16.9µM* | 2.69µM* | 5.36µM*
CCN1CCN(C(=S)c2ccc(O)cc2)CC1 | 0.0% | 4.8% | -2.3% | -2.3 | -1.4% | 13.5µM* | 6.75µM* | 23.9µM*
Cc1cc(NS(=O)(=O)c2ccc(NC(=O)COc3ccc(Cl)cc3Cl)cc2)no1 | 22.0% | 1.2% | -0.4% | -0.8 | 0.4% | 2.69µM* | 1.51µM* | 1.69µM*
O=C(O)c1ccc(Nc2ncnc3c2cnn3Cc2ccccc2)cc1 | 8.7% | . | 9.9% | -0.6 | 0.7% | ? | ? | ?
CCOC(=O)C1CCCN(c2ccc([N+](=O)[O-])c3nonc23)C1 (stereo unspecified) | -33.5% | -1.6% | 0.2% | 6.5 | 5.6% | -2.2% | . | .
N#Cc1ccc(NC(=O)CCNC(=O)c2ccco2)cc1Cl | 16.3% | -4.3% | 3.0% | 1.3 | 1.6% | -0.7% | . | .
O=C(O)CCN1C(=O)c2ccc(NC(=O)Cc3ccc(Cl)cc3)cc2C1=O | 15.0% | 1.1% | -2.1% | -2.6 | -7.6% | 19µM* | ? | 26.9µM*
N#CCCn1cc(C(=O)Nc2ccc(F)cc2)c(-c2ccc([N+](=O)[O-])cc2)n1 | -26.3% | -7.6% | -0.1% | -0.6 | 2.1% | -1.7% | . | .
CCNc1nc(NCC)n2c(SCC(=O)Nc3ccc(C)c(C)c3)nnc2n1 | -24.8% | . | -5.4% | -2.0 | 6.7% | 13.5µM* | ? | ?
Cc1cc(C=O)c(C)n1C1CC1 | 6.6% | -4.9% | -1.7% | 0.6 | 7.9% | -3.9% | . | .
Cc1ccc(O)c(C(=O)c2cc(C(=O)NCc3ccccc3)c(=O)n(Cc3ccccc3)c2)c1 | 5.5% | -16.3% | 1.0%[46.1 µM] | -7.3 | -4.0% | 7.9% | . | .
CC(=O)Nc1ccc([As](=O)(O)c2ccc([N+](=O)[O-])cc2)cc1 | -20.2% | 0.7% | 2.2% | -1.5 | 9.6% | -2.0% | . | .
O=C(O)C1C2c3ccccc3C(O)C1(C(=O)O)c1ccccc12 (stereo unspecified) | 32.3% | . | -0.1% | -5.7 | . | . | . | .
O=C(Cc1ccc(Cl)cc1)Nc1ccc(S(=O)(=O)N2CCOCC2)cc1 | 10.7% | . | 2.1% | 1.4 | 5.0% | 21.3µM* | 9.53µM* | 26.9µM*
COc1ccc(OC)c(NC(=O)C2C(C(=O)O)C3(Cl)C(Cl)=C(Cl)C2(Cl)C3(Cl)Cl)c1 (stereo unspecified) | ? | 3.1% | -3.2% | -0.5 | 6.7% | -13.4% | . | .
CC(=O)OC1CC[C@]2(C#N)[C@H]3CC[C@]4(C)[C@H](C5C=CC(=O)O5)CCC4(O)C3CCC2(O)C1 (stereo partly specified) | 3.2% | . | 4.3% | 1.4 | ? | -0.5% | . | .
